Compound activity (PubChem)
This is a sample that favours compounds with a hit; in the whole collection about 9.8% have one here.
ALDH1A1 block – ALDH1A1 (human) enzyme inhibition; AID 1030; Purified ALDH1A1, NADH fluorescence, propionaldehyde substrate; P00352; 220,000 compounds, 7.3% hits; Potency, µM (highest dose often 75.3 µM), without a hit: at the highest dose activity, negative = inhibition, usual class: inhibitors; active means well fitted inhibition curve with a large enough effect, not every such curve was filed as active; inconclusive means small, poorly fitted or top-dose-only effect, or another doubt; inactive means no such curve, though single readings can be large or run the other way;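 further: potency means the concentration at half of the fitted maximal effect; plate controls were no enzyme wells and a reference inhibitor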
HTT ATP protect – cytoprotection in Huntington HTT-Q103 PC12 cell model | PC12 HTT-Q103 induced, cytoprotection, ATP luminescence, 40 h | Potency, µM (highest dose often 56.4 µM), inactives show cytoprotection (ATP increase), hits mostly activators | 230,000 compounds, 0.14% hits | AID 1471; further: potency means the concentration at half of the fitted maximal effect; % of control where 0% means no effect; nearly all actives have a fitted effect of over 45% in size
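Rat PC12, Q103 Htt exon1-GFP fusion, ecdysone promoter; tebufenozide inducer 100 nM final; compound titration; qHTS, 1500 cells/well; ATPlite luminescent read.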
HPGD block – HPGD (human) dehydrogenase inhibition. 150,000 compounds, 4.3% hits. AID 894. purified HPGD, NADH fluorescence kinetic, PGE2 substrate. Potency, µM, for inactives: at the highest dose activity change, negative = inhibition, actives largely listed as inhibitors; active means well fitted inhibition curve with a large enough effect, not every such curve was filed as active; inconclusive means small, poorly fitted or top-dose-only effect, or another doubt; inactive means no such curve, though single readings can be large or run the other way; further: potency means the concentration at half of the fitted maximal effect; on the % scale 0 is the no-effect control and ±100 the full control effect
Target sequence (P15428 whole entry, looked up): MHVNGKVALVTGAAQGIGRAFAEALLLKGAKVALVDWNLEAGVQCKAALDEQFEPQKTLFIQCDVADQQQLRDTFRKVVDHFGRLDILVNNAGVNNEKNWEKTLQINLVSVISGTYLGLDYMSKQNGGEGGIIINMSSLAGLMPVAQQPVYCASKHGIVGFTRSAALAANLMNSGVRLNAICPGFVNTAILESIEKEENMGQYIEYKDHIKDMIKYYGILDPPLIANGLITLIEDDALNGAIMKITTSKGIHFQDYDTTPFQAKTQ
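20 nM HPGD preincubated 15 min at room temperature with compound in 50 mM Tris-HCl pH 8, 0.01% Tween 20. Started with 1 mM NAD+ and 30 uM prostaglandin E2; NADH fluorescence (360/450 nm) read 5 times over 30-s intervals, last minus first.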
HTT aggregate – inhibitors of mutant huntingtin aggregate formation in PC12 cells. PC12 HttQ103-GFP aggregates, Acumen cytometry, 40 h. Potency, µM (top dose mostly 46.1 µM), without a hit: top-dose activity change, negative = inhibition, usual class: inhibitors. 220,000 compounds, 1.1% hits; further: potency means the concentration at half of the fitted maximal effect; on the % scale 0 is the no-effect control and ±100 the full control effect; nearly all actives have a fitted effect of over 60% in size
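Steps: seed 1500 PC12 HTTQ103-GFP cells/well; add tebufenozide, 100 nM final; add compound titration; add ATPLite reagent; quantify GFP aggregates by laser scanning cytometry.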
CBFb-RUNX1 inh – blocks binding between human CBF-beta and RUNX1; AlphaScreen CBFb-His/RUNX1-biotin binding, biochemical; 230,000 tested, under 10 active; AID 1477; Q01196+Q13951; Potency, µM (highest dose often 59.8 µM), for inactives: at the top dose activity, negative = inhibition, most hits filed as inhibitors; further: % of control where 0% means no effect
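Interaction loss through any mechanism counts as activity. Pre-formed complex of His-CBF-beta and biotin-RUNX1 (30 nM apiece) is incubated with compound 15 min, then with 50 ng nickel and 50 ng streptavidin beads for 90 min before AlphaScreen detection.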
KDM4E inh – JMJD2E (human) inhibition; B2RXH2; JMJD2E catalytic domain, FDH-coupled NADH fluorescence (FDH is formaldehyde dehydrogenase); Potency, µM (top dose mostly 57.1 µM), for the others: top-dose activity change, negative = inhibition, most hits filed as inhibitors; 230,000 compounds, 1.6% hits; AID 2147; active means well fitted inhibition curve with a large enough effect, not every such curve was filed as active; inconclusive means small, poorly fitted or top-dose-only effect, or another doubt; inactive means no such curve, though single readings can be large or run the other way;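 further: potency means the concentration at half of the fitted maximal effect; 0% = wells with enzyme and -100% = buffer wells without enzyme; nearly all actives have a fitted effect of over 50% in size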
Target sequence (B2RXH2 1-337 limits assumed): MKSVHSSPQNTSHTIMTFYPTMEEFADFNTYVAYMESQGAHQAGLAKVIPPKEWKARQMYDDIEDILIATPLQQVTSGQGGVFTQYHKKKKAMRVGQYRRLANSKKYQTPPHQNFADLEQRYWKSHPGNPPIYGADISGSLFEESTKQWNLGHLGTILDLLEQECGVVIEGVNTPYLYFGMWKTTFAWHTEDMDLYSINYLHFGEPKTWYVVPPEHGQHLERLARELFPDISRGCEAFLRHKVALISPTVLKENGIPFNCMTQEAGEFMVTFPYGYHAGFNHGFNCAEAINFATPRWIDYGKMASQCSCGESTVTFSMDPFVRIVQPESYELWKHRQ
The depositor's hits bear a star; ? = inconclusive; . = no result given; [ ] = remark or other dose. Unless noted, the call rests on the fitted dose curve; in most records, active means well fitted curve in the direction sought with a large enough effect; inconclusive means small, poorly fitted or top-dose-only effect, or another doubt; inactive means no such curve, though single readings can be large; an effect the other way counts as inactive or inconclusive.

SMILES	ALDH1A1 block	HTT ATP protect	HPGD block	HTT aggregate	CBFb-RUNX1 inh	KDM4E inh
COc1ccc(OC)c(C2C(C#N)=C(N)Oc3cc(C)[nH]c(=O)c32)c1 (configuration not stated)	-1%	-29%	-13%	-1%	3%	2%
O=C(Oc1ccccc1)c1ccc(NC(=O)c2ccco2)cc1	18µM*	0%[0.074 µM]	13µM*	2%	7%	-4%
N#CC1(c2ccccc2)CCC(=O)N1Cc1ccccc1 (configuration not stated)	.	-19%[10 µM]	.	-10%[9.22 µM]	13%	8%
COc1ccc(Cn2nnnc2C(c2cccs2)N2CCSCC2)cc1 (configuration not stated)	-15%	5%	-6%	-19%	-4%	-1%
COc1ccc(NC(=O)c2ccc(C#N)cc2)cc1NS(=O)(=O)c1ccc(F)cc1	4%	1µM*	-14%	24%	-19%	19%
COc1ccc(OC)c(NC(=O)c2c(NC(=O)CCC(=O)O)sc3c2CCCCC3)c1	-10%	.	-1%	?	-26%	-5%
Cc1ccc(C(=O)CC(c2cccs2)S(=O)(=O)c2ccc(C)cc2)cc1 (configuration not stated)	-10%	15%[10 µM]	-11%	12%	-8%	4%
O=C(O)c1ccc(N/N=C/c2cccc(F)c2)cc1	20µM*	-8%[10 µM]	?	-3%	-6%	9%
Cc1c(N=Cc2ccc[nH]2)c(=O)n(-c2ccccc2)n1C	13µM*	-2%	?	-7%	13%	-4%
COc1ccccc1CNC(=O)c1ccc(-c2ccccc2Cl)o1	14µM*	.	-40%	?	0%[2.36 µM]	3%
CCOC(=O)CCCCCCCCCCCCC1C=CCC1 (configuration not stated)	?	.	-21%	.	.	0%
Clc1ccc(OC2CCN(Cc3nc(CC4CC4)no3)CC2)cc1	0%	3%[10 µM]	.	-8%[9.22 µM]	11%	-4%
CCCCNc1nc(C)nc2c1nc(-c1ccccc1)n2C1CCN(Cc2ccccc2)C1 (configuration not stated)	?	-30%	-21%	.	7%	?
Cc1cc(C(=O)O)ccc1[C@H](N)C(=O)O	4%	-37%	-12%	.	16%	-2%
COCCN(CCOC)c1nc(C)nc2c1nc(-c1ccccc1)n2CCN1CCOCC1	?	-9%	?	.	1%	?
N#CC1=C(N)Oc2cc(O)ccc2C1c1cccnc1 (configuration not stated)	4%	.	.	14%	-4%	13%
COc1ccc(C2C(CC(=O)O)=C(O)C(=O)N2c2ccccc2)cc1 (configuration not stated)	18µM*	-25%	-23%	18%	4%	?
CC(=O)c1c(O)c2ccccc2n(C(C)C)c1=O	1%	-31%	.	13µM*	17%	-16%
O=C(NCc1cccnc1)/C(=C\c1ccc(-c2cccc(Cl)c2)o1)S(=O)(=O)c1ccccc1	?	-6%[10 µM]	-6%	-8%[9.22 µM]	-6%	-23%
O=C(O)c1ccccc1/C=N/Nc1ccc(S(=O)(=O)N2CCCC2)cc1[N+](=O)[O-]	13µM*	6%[10 µM]	.	5%[9.22 µM]	2%	-10%
CCOC(=O)C1CCCN(S(=O)(=O)c2ccc(Br)c(OC)c2)C1 (configuration not stated)	11µM*	9%	-7%	-4%	10%	17%
CC1CCN(CCCNC(=O)c2ccc3c(=O)n(Cc4ccc(Cl)cc4)c(=S)[nH]c3c2)CC1	16µM*	.	.	?	-9%	?
FC(F)(F)c1cnc(COc2cc(Cl)cc(Cl)c2)c(Cl)c1	.	-7%[10 µM]	.	-3%[9.22 µM]	?	-1%
N#Cc1cc2sc3nc4ccccc4n3c2cc1C#N	0%	-10%	-1%	11%	3%	-9%
Cc1ccc(-c2nc(=S)c3c(n2Cc2ccco2)CCCC3)cc1	13µM*	-1%[10 µM]	-23%	14%	1%	0%
SMILES	ALDH1A1 block	HTT ATP protect	HPGD block	HTT aggregate	CBFb-RUNX1 inh	KDM4E inh
Cc1ccc(S(=O)(=O)N/N=C/c2ccccc2O)cc1[N+](=O)[O-]	?	-36%	.	-2%	-7%	-10%
COc1ccccc1C(=O)N/C(=C\c1ccccc1)C(=O)NC(C)C(=O)O (configuration not stated)	8%	-60%[10 µM]	.	-15%[9.22 µM]	1%	0%
NC(=O)c1c(NC(=O)CN2C(=O)CCC2=O)sc2c1CCCCC2	14µM*	10%	?	-13%	7%	-14%
O=C(O)c1ccc(-c2nc(-c3ccccc3)c(-c3cccs3)[nH]2)cc1	.	-8%[10 µM]	.	-25%[9.22 µM]	-5%	?
Cc1ccc(S(=O)(=O)Nc2ccc(S(=O)(=O)NC(C)(C)C)cc2)cc1	?	13%	-10%	-2%[9.22 µM]	-2%	3%
CS(=O)(=O)Nc1c(O)ccc2c1CCC[C@H]2C1=NCCN1	6%	7%	2%	.	5%[21.7 µM]	12%
COc1cc(NC(=S)NCc2ccco2)cc(OC)c1OC	?	7%[10 µM]	16µM*	-5%	1%	-4%
Cn1c(=O)c2c(nc(SCCCC#N)n2Cc2ccccc2F)n(C)c1=O	2.8µM*	4%	-7%	-4%	1%	-3%
O=C1N/C(=N\c2ccccn2)SC1Cc1ccc(Cl)cc1 (configuration not stated)	4%	17%[10 µM]	.	-7%[9.22 µM]	4%	-5%
COc1ccc(Cc2nnc(NS(=O)(=O)c3ccc(Cl)cc3)s2)cc1OC	?	-4%[10 µM]	.	5%[9.22 µM]	2%	5%
O=C(CCCn1nnc(-c2cccnc2)n1)c1ccc(F)cc1	0%	-7%	-1%	-32%	-1%	7%
O/N=C1\CCCC\C1=C/c1ccccc1	-2%	.	4.5µM*	0%	2%	-1%
C=CCN1C(=O)/C(=N/n2cnnc2)c2ccccc21	0.063µM*	-20%	-6%	0%	1%	1%
Cn1c(N)c(C(=O)COC(=O)c2ccc(Cl)nc2)c(=O)n(C)c1=O	0%	3.2µM*	.	-7%	-2%	?
